# Unmarked numbers belong to inactive results. Records with an inconclusive call do not appear. Entries that show only a call come without a potency. Calls of active or inactive are those of the source. Unless noted, calls follow the shape of the dose curve; as a rule, active = well fitted curve in the direction sought with a large enough effect; inconclusive = small, poorly fitted or top-dose-only effect, or another doubt; inactive = no such curve, though single readings can be large; an effect the other way counts as inactive or inconclusive.
# Key:
# [1] = molecular target: Rap guanine nucleotide exchange factor 3 (Homo sapiens) (UniProt O95398); assay: Confirmatory qHTS for agonist of cAMP-regulated guanine nucleotide exchange factor 3 (EPAC1) (AID 1645881);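 also: EPAC1 catalysed release of BODIPY-GDP from Rap1B seen as fluorescence loss; nearly all actives have a fitted effect of over 75% in size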
# Rap guanine nucleotide exchange factor 3 (Homo sapiens), sequence (O95398 whole entry, looked up): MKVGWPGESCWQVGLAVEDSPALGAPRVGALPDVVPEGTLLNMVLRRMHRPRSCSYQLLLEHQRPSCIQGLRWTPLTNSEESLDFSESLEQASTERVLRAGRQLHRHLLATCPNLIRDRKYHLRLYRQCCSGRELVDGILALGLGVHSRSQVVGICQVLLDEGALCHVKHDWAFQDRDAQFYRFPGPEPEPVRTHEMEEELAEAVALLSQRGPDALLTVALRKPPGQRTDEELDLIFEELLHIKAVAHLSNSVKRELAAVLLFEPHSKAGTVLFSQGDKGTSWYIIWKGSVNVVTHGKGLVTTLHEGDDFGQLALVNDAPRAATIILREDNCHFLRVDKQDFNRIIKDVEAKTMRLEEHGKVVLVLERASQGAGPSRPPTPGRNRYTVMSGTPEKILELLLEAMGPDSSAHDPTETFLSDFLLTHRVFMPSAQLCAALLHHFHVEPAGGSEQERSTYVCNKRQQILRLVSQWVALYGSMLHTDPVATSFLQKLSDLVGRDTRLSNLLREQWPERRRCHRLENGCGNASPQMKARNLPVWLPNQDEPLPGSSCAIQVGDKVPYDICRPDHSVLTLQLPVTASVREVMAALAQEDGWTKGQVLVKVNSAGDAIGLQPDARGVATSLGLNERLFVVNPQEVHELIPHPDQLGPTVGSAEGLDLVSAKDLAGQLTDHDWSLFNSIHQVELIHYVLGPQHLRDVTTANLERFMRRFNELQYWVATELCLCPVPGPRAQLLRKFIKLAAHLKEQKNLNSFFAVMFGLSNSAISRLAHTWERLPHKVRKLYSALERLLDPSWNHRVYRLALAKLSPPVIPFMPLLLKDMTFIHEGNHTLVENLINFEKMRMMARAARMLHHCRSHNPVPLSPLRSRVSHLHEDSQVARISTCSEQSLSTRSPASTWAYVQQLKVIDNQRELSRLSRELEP
# [2] = molecular target: Rap guanine nucleotide exchange factor 3 (Homo sapiens) (UniProt O95398); assay: Counterscreen qHTS for antagonist of cAMP-regulated guanine nucleotide exchange factor 3 (EPAC1) (AID 1645888);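 also: fluorescence loss as bound BODIPY-GDP is released from Rap1B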
# Procedure, shortened: (§1)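 Rap1B-BODIPY-GDP 250 nM + GDP 50 uM; cpds 7-pt, final 9.74 nM–152 uM (activator mode) or from 7.32 nM upwards (inhibitor mode); RT; FI 480/540 nm at 5 and 30 min, then ± cAMP, reread.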
# [3] = molecular target: Rap guanine nucleotide exchange factor 3 (Homo sapiens) (UniProt O95398); assay: Counterscreen qHTS for agonist of cAMP-regulated guanine nucleotide exchange factor 3 (EPAC1) (AID 1645889); also: nearly all actives have a fitted effect of over 40% in size
# Procedure, shortened: as §1
# [4] = molecular target: Rap guanine nucleotide exchange factor 4 (Homo sapiens) (UniProt Q8WZA2); assay: Confirmatory qHTS for agonist of cAMP-regulated guanine nucleotide exchange factor 4 (EPAC2) (AID 1645884);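 also: nucleotide exchange releases bodipy-GDP from Rap1 and this lowers its fluorescence; nearly all actives have a fitted effect of over 65% in size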; also: potency is read from the fitted curve at half-maximal effect
# Rap guanine nucleotide exchange factor 4 (Homo sapiens), sequence (Q8WZA2 whole entry, looked up): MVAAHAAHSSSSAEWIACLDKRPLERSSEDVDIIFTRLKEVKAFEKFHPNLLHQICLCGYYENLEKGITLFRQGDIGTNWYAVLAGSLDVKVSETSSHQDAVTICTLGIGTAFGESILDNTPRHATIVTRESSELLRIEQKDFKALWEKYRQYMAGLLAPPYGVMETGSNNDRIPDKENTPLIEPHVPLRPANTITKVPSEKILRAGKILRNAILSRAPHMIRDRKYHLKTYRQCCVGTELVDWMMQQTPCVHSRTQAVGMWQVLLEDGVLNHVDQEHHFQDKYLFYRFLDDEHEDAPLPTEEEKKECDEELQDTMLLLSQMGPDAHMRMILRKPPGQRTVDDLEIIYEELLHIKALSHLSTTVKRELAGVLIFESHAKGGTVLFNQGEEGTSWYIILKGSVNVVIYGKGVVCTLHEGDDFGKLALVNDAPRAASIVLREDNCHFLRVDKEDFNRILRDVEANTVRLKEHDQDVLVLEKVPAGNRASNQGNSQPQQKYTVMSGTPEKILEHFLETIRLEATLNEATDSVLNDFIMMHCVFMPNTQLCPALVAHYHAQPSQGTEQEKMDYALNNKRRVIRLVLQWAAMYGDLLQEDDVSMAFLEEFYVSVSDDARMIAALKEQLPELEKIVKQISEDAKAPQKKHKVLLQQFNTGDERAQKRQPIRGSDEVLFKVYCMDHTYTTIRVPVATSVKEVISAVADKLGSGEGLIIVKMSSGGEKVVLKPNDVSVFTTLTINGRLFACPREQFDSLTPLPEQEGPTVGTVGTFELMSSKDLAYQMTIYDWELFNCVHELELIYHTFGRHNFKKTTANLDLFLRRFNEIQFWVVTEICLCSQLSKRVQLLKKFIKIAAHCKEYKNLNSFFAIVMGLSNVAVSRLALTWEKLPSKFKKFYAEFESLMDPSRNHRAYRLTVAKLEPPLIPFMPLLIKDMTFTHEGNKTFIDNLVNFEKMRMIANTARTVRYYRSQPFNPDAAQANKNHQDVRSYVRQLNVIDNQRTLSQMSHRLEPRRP
# [5] = molecular target: Rap guanine nucleotide exchange factor 4 (Homo sapiens) (UniProt Q8WZA2); assay: Confirmatory qHTS for antagonist of cAMP-regulated guanine nucleotide exchange factor 4 (EPAC2) (AID 1645885); also: nearly all actives have a fitted effect of over 25% in size; also: potency is read from the fitted curve at half-maximal effect
# [6] = molecular target: Cytochrome P450 1A2 (Homo sapiens) (UniProt P05177); assay: p450-cyp1a2 (AID 410; calls by dose curve; also: potency is read from the fitted curve at half-maximal effect)
# Cytochrome P450 1A2 (Homo sapiens), sequence (P05177 whole entry, looked up): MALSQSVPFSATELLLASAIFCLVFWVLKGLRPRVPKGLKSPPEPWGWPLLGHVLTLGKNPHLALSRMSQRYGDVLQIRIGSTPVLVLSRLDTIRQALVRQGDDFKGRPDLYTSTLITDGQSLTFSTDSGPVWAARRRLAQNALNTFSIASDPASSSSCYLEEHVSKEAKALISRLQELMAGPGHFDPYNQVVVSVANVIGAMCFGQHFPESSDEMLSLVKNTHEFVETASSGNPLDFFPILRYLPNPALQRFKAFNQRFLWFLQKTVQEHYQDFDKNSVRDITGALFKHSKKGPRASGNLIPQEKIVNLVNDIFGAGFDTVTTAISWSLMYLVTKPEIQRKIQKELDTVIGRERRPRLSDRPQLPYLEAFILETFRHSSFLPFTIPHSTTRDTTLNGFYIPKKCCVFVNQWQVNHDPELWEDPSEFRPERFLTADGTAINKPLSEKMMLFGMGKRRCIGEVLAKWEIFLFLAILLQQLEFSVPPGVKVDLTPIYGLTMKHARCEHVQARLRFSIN
# Procedure, shortened: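 Human CYP1A2 (20nM) demethylated Luciferin-ME at its Km (100uM) in 100mM KPO4. After 10 min compound preincubation, NADPH regeneration ran the reaction 60 min at room temperature. Luciferin was read by luminescence, normalized to 57 uM furafylline.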
# [7] = molecular target: Glucocorticoid receptor (Homo sapiens) (UniProt P04150); assay: GR-EFC Redistribution (AID 451; calls by dose curve; also: potency is read from the fitted curve at half-maximal effect); settings: CHO-K1 GR-EFC translocation, beta-gal luminescence, 2 h
# Glucocorticoid receptor (Homo sapiens), sequence (P04150 whole entry, looked up, the tested form may be a part): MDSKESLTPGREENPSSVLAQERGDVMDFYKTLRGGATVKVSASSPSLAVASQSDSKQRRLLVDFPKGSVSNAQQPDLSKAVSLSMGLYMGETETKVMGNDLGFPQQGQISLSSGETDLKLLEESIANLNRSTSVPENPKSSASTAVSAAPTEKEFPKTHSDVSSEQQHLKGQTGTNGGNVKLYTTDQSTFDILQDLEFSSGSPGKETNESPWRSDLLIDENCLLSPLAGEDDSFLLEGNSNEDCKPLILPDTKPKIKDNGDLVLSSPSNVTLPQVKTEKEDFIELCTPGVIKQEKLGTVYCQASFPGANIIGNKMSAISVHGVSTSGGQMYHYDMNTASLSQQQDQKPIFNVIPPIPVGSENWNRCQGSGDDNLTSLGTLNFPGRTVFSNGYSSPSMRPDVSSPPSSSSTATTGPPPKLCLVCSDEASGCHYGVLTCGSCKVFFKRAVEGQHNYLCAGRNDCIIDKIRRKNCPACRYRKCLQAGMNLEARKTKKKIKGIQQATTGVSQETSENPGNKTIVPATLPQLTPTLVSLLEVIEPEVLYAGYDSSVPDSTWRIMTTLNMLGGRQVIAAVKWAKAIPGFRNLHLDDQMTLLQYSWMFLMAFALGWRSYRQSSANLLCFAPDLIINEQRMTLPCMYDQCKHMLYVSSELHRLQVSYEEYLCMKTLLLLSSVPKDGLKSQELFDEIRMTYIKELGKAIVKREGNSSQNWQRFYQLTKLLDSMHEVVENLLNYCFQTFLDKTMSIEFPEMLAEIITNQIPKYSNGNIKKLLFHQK
# Procedure, shortened: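 Translocation of GR-ED fusion to nuclear EA restores b-gal, read by luminescence after 1 h room-temperature detection. Engineered CHO-K1 biosensor cells, 1,000/well, exposed 2 h at 37 C to titrations up to 46 uM final.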
# [8] = molecular target: Mitogen-activated protein kinase 10 (Mus musculus) (UniProt Q61831); assay: JNK3 AlphaScreen Assay (AID 530; active = well fitted curve in either direction with a large enough effect, not every such curve was filed as active;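 also: kinase came from lysate of stimulated human HepG2 cells; signal reports phosphorylation of biotinylated GST-cJun 1-79 at Ser73 with 10 µM ATP; series mostly up to about 57 µM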)
# Procedure, shortened: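 Room-temperature AlphaScreen kinase assay; pre-activated HepG2 lysate as JNK3 source, biotin-GST-cJun(1-79) substrate, 10 uM ATP, compound 15 min preincubation.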
# [9] = molecular target: 3',5'-cyclic-AMP phosphodiesterase 4B (Homo sapiens) (UniProt Q07343); assay: qHTS Assay for Inhibitors of PDE-IV (AID 607; active = well fitted activation curve with a large enough effect in the main read-out, with a control signal flat, not every such curve was filed as active)
# Procedure, shortened: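 ACTOne HEK293 cells carry a modified cAMP-gated CNG channel and express endogenous PDE4; plated 1000 cells/well, compounds up to 22.9 uM final. Membrane-potential dye fluorescence (ex 535/em 590) was read; parental cells received 10 uM forskolin + 100 uM RO 20-1724.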
# [10] = molecular target: Cytochrome P450 2C9 (Homo sapiens) (UniProt P11712); assay: qHTS Assay for Inhibitors and Substrates of Cytochrome P450 2C9 (AID 883); also: nearly all actives have a fitted effect of over 60% in size
# Procedure, shortened: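 Luminescent read-out of deoxyluciferin hydroxylation, normalized to 57uM sulphaphenazole (AC100). Reaction: 10nM enzyme, 100uM Luciferin-H (equal to KM), 25mM KPO4, 10 min compound preincubation, then 60 min with NADPH regeneration, both at 37C.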
# [11] = molecular target: Cytochrome P450 3A4 (Homo sapiens) (UniProt P08684); assay: qHTS Assay for Activators of Cytochrome P450 3A4 (AID 885); also: nearly all actives have a fitted effect of over 65% in size
# Procedure, shortened: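 20nM CYP3A4 + 25uM Luciferin-PPXE (=KM), 200mM KPO4; cpd 10 min RT; NADPH regen, 60 min RT; stop w/ detection buffer, 20 min; luminescence. Normalized to 57 uM ketoconazole.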
# [12] = molecular target: Cytochrome P450 2D6 (Homo sapiens) (UniProt P10635); assay: qHTS Assay for Inhibitors and Substrates of Cytochrome P450 2D6 (AID 891);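 also: luciferin methyl ether substrate demethylated by CYP2D6 with NADPH regeneration; nearly all actives have a fitted effect of over 60% in size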
# Cytochrome P450 2D6 (Homo sapiens), sequence (P10635 whole entry, looked up): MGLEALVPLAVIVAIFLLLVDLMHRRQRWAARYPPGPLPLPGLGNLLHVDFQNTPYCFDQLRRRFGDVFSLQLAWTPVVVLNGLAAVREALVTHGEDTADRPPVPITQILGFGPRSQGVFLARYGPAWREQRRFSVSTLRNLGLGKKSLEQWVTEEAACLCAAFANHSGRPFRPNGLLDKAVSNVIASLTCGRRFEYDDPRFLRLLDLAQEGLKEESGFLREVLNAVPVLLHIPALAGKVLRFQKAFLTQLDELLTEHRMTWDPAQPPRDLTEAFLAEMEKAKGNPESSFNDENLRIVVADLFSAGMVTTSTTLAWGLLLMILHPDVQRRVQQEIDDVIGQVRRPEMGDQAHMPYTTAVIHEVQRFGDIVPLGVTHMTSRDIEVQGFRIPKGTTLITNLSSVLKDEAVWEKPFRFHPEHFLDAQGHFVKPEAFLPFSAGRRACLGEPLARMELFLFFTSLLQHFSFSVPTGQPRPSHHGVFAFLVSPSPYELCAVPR
# Procedure, shortened: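 Human CYP2D6 (5 nM) with 30 uM Luciferin-ME EGE (at Km) in 100 mM KPO4, compound preincubated 10 min, then NADPH regeneration system for 60 min at room temperature. Luciferin read by luminescence; normalized to 1.43 uM quinidine.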
# [13] = molecular target: DNA dC->dU-editing enzyme APOBEC-3G (Homo sapiens) (UniProt Q9HC16); assay: qHTS for inhibitors of Vif-A3G interactions: Validation (AID 588379)
# Procedure, shortened: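 HeLa cells stably expressing Vif and A3G-eYFP, 700 cells/well, incubated overnight at 37 deg C, then exposed to compound overnight at 37 deg C. Inhibition of Vif-mediated degradation read as increased yellow fluorescence (Ex 488/Em 500-530) by laser-scanning cytometry.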
# [14] = molecular target: Tyrosyl-DNA phosphodiesterase 1 (Homo sapiens) (UniProt Q9NUW8); assay: Confirmation Assay for Inhibitors of Tyrosyl-DNA Phosphodiesterase (TDP1) (AID 489007); settings: recombinant human TDP1 enzymatic activity, dose-response; also: potency is read from the fitted curve at half-maximal effect; nearly all actives have a fitted effect of over 40% in size
# Tyrosyl-DNA phosphodiesterase 1 (Homo sapiens), sequence (Q9NUW8 whole entry, looked up): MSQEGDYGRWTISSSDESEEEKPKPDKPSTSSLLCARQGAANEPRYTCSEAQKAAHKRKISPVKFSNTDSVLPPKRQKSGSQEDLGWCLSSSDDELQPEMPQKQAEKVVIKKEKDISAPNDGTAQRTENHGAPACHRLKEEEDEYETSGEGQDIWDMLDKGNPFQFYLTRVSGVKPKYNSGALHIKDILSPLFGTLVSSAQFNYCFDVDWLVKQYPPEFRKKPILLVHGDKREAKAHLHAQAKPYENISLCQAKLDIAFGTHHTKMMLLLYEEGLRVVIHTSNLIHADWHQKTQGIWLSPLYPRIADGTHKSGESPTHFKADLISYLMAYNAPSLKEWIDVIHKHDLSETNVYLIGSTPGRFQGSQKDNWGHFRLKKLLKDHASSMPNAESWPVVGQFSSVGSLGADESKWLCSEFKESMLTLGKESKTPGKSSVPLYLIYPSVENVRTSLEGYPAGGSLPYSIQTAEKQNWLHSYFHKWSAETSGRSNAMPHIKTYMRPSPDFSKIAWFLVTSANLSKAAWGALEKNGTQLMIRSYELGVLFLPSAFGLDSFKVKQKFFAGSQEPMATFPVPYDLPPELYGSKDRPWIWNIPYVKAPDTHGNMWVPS
# Procedure, shortened: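 Recombinant E. coli-expressed Tdp1 (1 nM final) was preincubated with compounds 15 min at room temperature, then reacted 5 min with 15 nM 5'-biotin/3'-phosphotyrosine-FITC DNA substrate; cleavage read as loss of AlphaScreen signal (10 ug/ml beads, 10 min).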
# [15] = molecular target: Tumor susceptibility gene 101 protein (Homo sapiens) (UniProt Q99816); assay: qHTS Assay for Iinhibitors of HIV-1 Budding by Blocking the Interaction of PTAP/TSG101: Hit Validation (AID 651600); also: nearly all actives have a fitted effect of over 70% in size; also: potency is read from the fitted curve at half-maximal effect
# Tumor susceptibility gene 101 protein (Homo sapiens), sequence (Q99816 whole entry, looked up, the tested form may be a part): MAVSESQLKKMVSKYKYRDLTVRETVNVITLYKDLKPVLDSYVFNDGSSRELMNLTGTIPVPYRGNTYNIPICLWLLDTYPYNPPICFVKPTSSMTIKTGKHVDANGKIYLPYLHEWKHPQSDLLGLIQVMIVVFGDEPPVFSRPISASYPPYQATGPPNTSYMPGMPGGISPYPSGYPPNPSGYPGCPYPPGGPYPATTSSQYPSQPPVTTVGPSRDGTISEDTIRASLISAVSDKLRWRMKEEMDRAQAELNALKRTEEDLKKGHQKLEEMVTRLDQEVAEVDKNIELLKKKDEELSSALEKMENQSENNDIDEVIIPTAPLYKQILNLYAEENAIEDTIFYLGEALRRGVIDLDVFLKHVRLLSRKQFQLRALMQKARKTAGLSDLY
# Procedure, shortened: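 Compounds are added to the Tsg101 binding domain (10 uM final) in pH 7.5 HEPES buffer. FITC-PTAP peptide follows at 50 nM final. After 20 min at r.t., polarized FITC emission is measured.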
structure (smiles),measurement,setting,value
COc1ccccc1CNC(=O)C1(C)CCN1Cc1ccc2ccccc2c1 (stereo not drawn),Potency,[1],inactive
same,Potency,[2],inactive
same,Potency,[3],inactive
O=C(Nc1cc(S(=O)(=O)N2CCCCC2)ccc1O)c1ccccc1NS(=O)(=O)c1ccc(F)c(F)c1,Potency,[4],0.282 µM (active)
same,Potency,[5],inactive
same,"activity change, negative = inhibition",[2],-23% [at 30.8 µM]
COc1cccc(/C=N/Nc2ccc(S(=O)(=O)Nc3ccccc3C(=O)O)cc2[N+](=O)[O-])c1O,activation,[4],"3.64% [at 17.1 µM, percent relative to cAMP agonist control]"
same,Potency,[5],inactive
same,"activity change, negative = inhibition",[2],-5.08% [at 30.8 µM]
CC1=CC(=C(C#N)c2nc3ccccc3s2)C=C(C)N1Cc1ccco1,Potency,[4],inactive
same,Potency,[5],inactive
same,Potency,[2],inactive
COc1ccc2c(c1)C(SCC(=O)NCCc1ccc(Cl)cc1)CC(C)(C)O2 (stereo not drawn),activation,[4],"12.3% [at 17.1 µM, percent relative to cAMP agonist control]"
same,Potency,[5],inactive
same,"activity change, negative = inhibition",[2],8.95% [at 30.8 µM]
O=C(O)COc1ccccc1/C=N/Nc1ccc(S(=O)(=O)Nc2ccc(Cl)cc2)cc1[N+](=O)[O-],activation,[4],"1.99% [at 17.1 µM, percent relative to cAMP agonist control]"
same,Potency,[5],inactive
same,"activity change, negative = inhibition",[2],-8.36% [at 30.8 µM]
CCc1nc2c(OCc3ccc(C(F)(F)F)cc3)cccn2c1N(C)C(=O)CC(C)C,Potency,[1],inactive
same,Potency,[3],inactive
Nc1nc(N)c2c(ccc3c2ccn3Cc2cccc([N+](=O)[O-])c2)n1,Potency,[4],100 µM (active)
Cc1nc(C)c(-c2csc(Nc3ccc(C(=O)O)c(O)c3)n2)s1,Potency,[4],inactive
same,Potency,[5],inactive
same,Potency,[2],inactive
COC(=O)c1ccc2nc(-c3ccc(C)cc3)c(Cc3cccc(F)c3)n2c1,Potency,[1],inactive
same,Potency,[3],inactive
COc1ccc(C2Nc3ccccc3-c3cc(C)nn32)c(OC)c1 (stereo not drawn),Potency,[4],inactive
same,Potency,[5],inactive
same,Potency,[2],inactive
COc1ccc(S(=O)(=O)Nc2ccc(F)cc2)c(C)c1C,Potency,[4],inactive
same,Potency,[5],5.36 µM (active)
same,Potency,[2],inactive
CCOC(=O)c1c(CC(C)C)csc1NC(C)=O,Potency,[1],inactive
same,Potency,[3],inactive
CCOc1ccc(N(Cc2ccc(OC)cc2)C(=O)c2ccco2)cc1,Potency,[1],inactive
same,Potency,[3],inactive
CCCC/C=C/[C@H](c1ccccc1)[C@H](CO)Cc1cccnc1,Potency,[1],inactive
same,Potency,[3],inactive
O=C(Nc1cccc(C(F)(F)F)c1)C1Cc2c(-c3ccccc3)ccnc2O1 (stereo not drawn),activation,[4],"3.96% [at 17.1 µM, percent relative to cAMP agonist control]"
same,Potency,[5],inactive
same,"activity change, negative = inhibition",[2],-3.59% [at 30.8 µM]
CCOC(=O)C1(C)C=C(Nc2ccc(C(N)=O)cc2)C(=O)N1c1ccccc1 (stereo not drawn),Potency,[4],inactive
same,Potency,[5],10.7 µM (active)
same,Potency,[2],inactive
S=c1[nH]nc(-c2cc(-c3ccccc3)n[nH]2)n1/N=C/c1ccc(Cl)c(Cl)c1,activation,[4],"2.21% [at 17.1 µM, percent relative to cAMP agonist control]"
same,Potency,[5],inactive
same,"activity change, negative = inhibition",[2],-11.9% [at 30.8 µM]
C/C(=N\O)C(=O)OC1CC(C)CCC1C(C)C (stereo not drawn),Potency,[1],inactive
same,Potency,[3],inactive
COc1ccc2cc(-c3nc(Cl)c4c5c(sc4n3)CCCC5)c(=O)oc2c1,Potency,[4],inactive
same,Potency,[5],inactive
same,Potency,[2],inactive
Cc1ccc(C(=O)N(Cc2ccco2)Cc2sccc2C)cc1,Potency,[4],inactive
same,Potency,[5],inactive
same,Potency,[2],inactive
O=C(O)c1ccc(N/N=C/c2ccc(-c3ccc(Cl)cc3Cl)o2)cc1,Potency,[4],inactive
same,Potency,[5],inactive
same,Potency,[2],inactive
N#C/C(=C\c1ccc(Sc2ccccc2)o1)c1nc2ccccc2[nH]1,Potency,[4],112 µM (active)
same,Potency,[5],inactive
same,Potency,[2],inactive
Cc1nc2ccccc2c(C)c1C(=O)c1ccccc1,Potency,[1],inactive
same,activation,[3],-2.6% [at 30.8 µM]
COC(=O)c1ccc2nc(-c3ccc(Cl)cc3)c(Cc3ccccc3OC)n2c1,Potency,[1],inactive
same,Potency,[3],inactive
CCOC(=O)C1Oc2ccccc2C(c2ccc(OC)cc2)=C1C(=O)OC (stereo not drawn),Potency,[1],inactive
same,Potency,[3],inactive
CC(=O)N(CCC(c1ccco1)C(C)C)Cc1ccc(OC(C)C)cc1 (stereo not drawn),Potency,[1],inactive
same,Potency,[3],inactive
COc1cc2cc(Oc3ccc4ccc(=O)oc4c3)c(=O)oc2cc1O,Potency,[6],2 µM (active)
same,Potency,[7],> 46 µM
same,Potency,[8],inactive
same,Potency,[9],inactive
same,Potency,[10],inactive
same,outcome,[11],inactive
same,Potency,[12],inactive
same,outcome,[13],inactive
O=C(O)c1ccc(Nc2nc(-c3cc4ccccc4oc3=O)cs2)cc1O,Potency,[14],63.1 µM (active)
CC(=O)N1CCc2nc3sc(C(=O)c4ccc(F)cc4)c(N)c3c(C(F)(F)F)c2C1,Potency,[15],inactive
Cc1cc2nc3c(=O)n(Cc4ccccc4)c(=O)[nH]c3nc2cc1N,Potency,[15],3.66 µM (active)
N#Cc1ccc(CSc2nc(N)cc(N)n2)cc1,Potency,[4],112 µM (active)
same,Potency,[2],inactive
same,Potency,[3],inactive

# — PubChem BioAssay (NCATS)
